Measurements taken from PubChem BioAssay (EPA / NIEHS).
Records with an inconclusive call do not appear. Calls of active or inactive are those of the source. The calls were made as follows: active = hit-call score of the fitted dose curve at least 0.9, where 1 is the maximum; inconclusive = response in the unintended direction; inactive = score below 0.9.

Tests used:
[1] = target: human Ephrin type-A Receptor 1 (EphA1), EPHA1 (gene 2041) (UniProt P21709); assay: NVS_ENZ_hEphA1: NovaScreen (NVS) Enzymatic Assay for human Ephrin type-A Receptor 1 (EphA1) (AID 2283158);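 also: activity is signal loss versus DMSO meaning EphA1 kinase inhibition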
Summary of the method: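 Cell-free kinase activity with recombinant protein, 1 hour after dosing; product separated by electrophoretic mobility shift, fluorescence read. Primary screen at 25 uM in duplicate; hits run as concentration-response up to 50 uM, relative to DMSO.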

[2] = target: human Dual Specificity Protein Phosphatase 3 (DUSP3), DUSP3 (gene 1845) (UniProt P51452); assay: NVS_ENZ_hDUSP3: NovaScreen (NVS) Enzymatic Assay for human Dual Specificity Protein Phosphatase 3 (DUSP3) (AID 2283152);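 also: phosphatase activity of recombinant human DUSP3 on a fluorogenic substrate without cells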
Summary of the method: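 Cell-free assay with recombinant human DUSP3 and fluorogenic substrate, read by fluorescence intensity. Primary screen ran duplicate at 25 uM; actives followed up in concentration series; loss of signal versus DMSO scored.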

[3] = target: human Elastase, ELANE (gene 1991) (UniProt P08246); assay: NVS_ENZ_hElastase: NovaScreen (NVS) Enzymatic Assay for human Elastase (AID 2283153)
Procedure: NVS_ENZ_hElastase is a biochemical, single-readout assay that uses extracted gene-proteins from Human neutrophils in a cell-free assay. Measurements were taken 1.5 hours after chemical dosing in a 96-well plate.NVS_ENZ_hElastase is one of one assay component(s) measured or calculated from the NVS_ENZ_hElastase assay. It is designed to make measurements of enzyme activity, a form of enzyme reporter, as detected with absorbance signals by Spectrophotometry technology.Data from the assay component NVS_ENZ_hElastase was analyzed into 1 assay endpoint. This assay endpoint, NVS_ENZ_hElastase, was analyzed in the positive analysis fitting direction relative to DMSO as the negative control and baseline of activity. Using a type of enzyme reporter, loss-of-signal activity can be used to understand changes in the enzymatic activity as they relate to the gene ELANE. Furthermore, this assay endpoint can be referred to as a primary readout, because this assay has produced multiple assay endpoints where this one serves a enzymatic activity function. To generalize the intended target to other relatable targets, this assay endpoint is annotated to the protease intended target family, where the subfamily is serine protease. […]

[4] = target: human Esterase Plasma (ES), BCHE (gene 590) (UniProt P06276); assay: NVS_ENZ_hES: NovaScreen (NVS) Enzymatic Assay for human Esterase Plasma (ES) (AID 2283157)
Summary of the method: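 Cell-free enzyme assay using esterase extracted from human plasma; colorimetric absorbance read 0.25 hour after dosing. Single-concentration duplicate screen at 25 uM, then concentration-response up to 50 uM; loss of signal scored against DMSO baseline.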

[5] = target: human FYN Proto-Oncogene, Src family Tyrosine Kinase (Fyn), FYN (gene 2534) (UniProt P06241); assay: NVS_ENZ_hFyn: NovaScreen (NVS) Enzymatic Assay for human FYN Proto-Oncogene, Src family Tyrosine Kinase (Fyn) (AID 2283161)
Summary of the method: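 Recombinant enzyme with fluorescent substrate, product separated by electrophoretic mobility shift; read 1 h after dosing. Duplicate 25 uM single-point screen, actives retested in concentration series; loss of signal vs DMSO.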

[6] = target: human Janus Kinase 2 (Jak2), JAK2 (gene 3717) (UniProt O60674); assay: NVS_ENZ_hJak2: NovaScreen (NVS) Enzymatic Assay for human Janus Kinase 2 (Jak2) (AID 2283169)
Summary of the method: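 Cell-free recombinant human JAK2 enzyme activity assay, fluorescence/electrophoretic mobility shift read 1 h after dosing. Screened in duplicate at 25 uM, then concentration-response up to 50 uM; activity as signal loss relative to DMSO.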

[7] = target: Histone deacetylase 3 (Homo sapiens) (UniProt O15379); assay: NVS_ENZ_hHDAC3: NovaScreen (NVS) Enzymatic Assay for human Histone Deacetylase 3 (HDAC3) (AID 2283163)
Summary of the method: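 Recombinant human HDAC3 with fluorescent substrate, 1 h after dosing; product separated from substrate by electrophoretic mobility shift and read by fluorescence. Primary screen at 25 uM in duplicate; actives (e.g. ≥30% inhibition) retested in concentration-response up to 50 uM.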

[8] = target: Glycogen synthase kinase-3 beta (Homo sapiens) (UniProt P49841); assay: NVS_ENZ_hGSK3b: NovaScreen (NVS) Enzymatic Assay for human Glycogen Synthase Kinase-3 beta (GSK3b) (AID 2283165)
Summary of the method: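 Recombinant enzyme with specific fluorescent substrate, 1 h, product separated by electrophoretic mobility shift. Primary duplicate screen at 25 uM; actives (e.g. 30% inhibition) followed in singleton concentration-response to 50 uM. Signal loss fitted versus DMSO.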

[9] = target: human Insulin Receptor (InsR), INSR (gene 3643) (UniProt P06213); assay: NVS_ENZ_hInsR: NovaScreen (NVS) Enzymatic Assay for human Insulin Receptor (InsR) (AID 2283168)
Summary of the method: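 Fluorescent substrate phosphorylation by recombinant kinase, product resolved by electrophoretic mobility shift, read 1 h after dosing. Screened in duplicate at 25 uM; hits (e.g., 30% inhibition) run in concentration-response to 50 uM; DMSO as baseline.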

[10] = target: Mitogen-activated protein kinase 3 (Homo sapiens) (UniProt P27361); assay: NVS_ENZ_hMAPK3: NovaScreen (NVS) Enzymatic Assay for human Mitogen-Activated Protein Kinase 3 (MAPK 3) (AID 2283177)
Summary of the method: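 Cell-free enzymatic assay with recombinant protein and specific substrate; fluorescence and electrophoretic mobility shift read-out 1 h after dosing. Primary screen duplicate at 25 uM; actives then run in concentration-response up to 50 uM, loss of signal versus DMSO.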

human Ephrin type-A Receptor 1 (EphA1), EPHA1 (gene 2041), sequence (P21709 whole entry, looked up): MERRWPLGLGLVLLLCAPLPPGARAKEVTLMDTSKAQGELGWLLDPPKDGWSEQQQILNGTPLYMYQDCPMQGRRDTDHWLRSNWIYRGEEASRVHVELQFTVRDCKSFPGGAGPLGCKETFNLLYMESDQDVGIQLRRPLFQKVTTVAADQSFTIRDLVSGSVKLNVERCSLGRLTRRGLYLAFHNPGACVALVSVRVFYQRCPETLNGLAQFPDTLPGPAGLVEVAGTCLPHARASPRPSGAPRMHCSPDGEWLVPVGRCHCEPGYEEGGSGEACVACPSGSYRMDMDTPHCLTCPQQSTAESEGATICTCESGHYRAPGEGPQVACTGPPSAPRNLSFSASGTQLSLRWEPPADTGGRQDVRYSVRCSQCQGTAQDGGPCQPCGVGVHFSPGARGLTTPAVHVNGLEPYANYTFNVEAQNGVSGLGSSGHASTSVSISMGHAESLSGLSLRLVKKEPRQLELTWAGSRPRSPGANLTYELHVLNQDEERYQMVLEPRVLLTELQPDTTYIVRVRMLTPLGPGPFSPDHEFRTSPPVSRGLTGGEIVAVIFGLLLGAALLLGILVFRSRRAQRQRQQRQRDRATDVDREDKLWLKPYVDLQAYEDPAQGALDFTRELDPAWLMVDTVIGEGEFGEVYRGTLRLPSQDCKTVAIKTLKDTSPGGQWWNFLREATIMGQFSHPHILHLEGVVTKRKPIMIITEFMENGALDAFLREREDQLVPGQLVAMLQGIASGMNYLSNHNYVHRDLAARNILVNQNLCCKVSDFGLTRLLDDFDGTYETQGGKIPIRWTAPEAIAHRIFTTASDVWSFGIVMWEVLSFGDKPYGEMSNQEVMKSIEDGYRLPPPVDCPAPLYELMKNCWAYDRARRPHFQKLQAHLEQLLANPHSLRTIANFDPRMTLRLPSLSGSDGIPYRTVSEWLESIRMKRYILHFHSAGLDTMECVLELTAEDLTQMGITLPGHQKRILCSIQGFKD
human Esterase Plasma (ES), BCHE (gene 590), sequence (P06276 whole entry, looked up): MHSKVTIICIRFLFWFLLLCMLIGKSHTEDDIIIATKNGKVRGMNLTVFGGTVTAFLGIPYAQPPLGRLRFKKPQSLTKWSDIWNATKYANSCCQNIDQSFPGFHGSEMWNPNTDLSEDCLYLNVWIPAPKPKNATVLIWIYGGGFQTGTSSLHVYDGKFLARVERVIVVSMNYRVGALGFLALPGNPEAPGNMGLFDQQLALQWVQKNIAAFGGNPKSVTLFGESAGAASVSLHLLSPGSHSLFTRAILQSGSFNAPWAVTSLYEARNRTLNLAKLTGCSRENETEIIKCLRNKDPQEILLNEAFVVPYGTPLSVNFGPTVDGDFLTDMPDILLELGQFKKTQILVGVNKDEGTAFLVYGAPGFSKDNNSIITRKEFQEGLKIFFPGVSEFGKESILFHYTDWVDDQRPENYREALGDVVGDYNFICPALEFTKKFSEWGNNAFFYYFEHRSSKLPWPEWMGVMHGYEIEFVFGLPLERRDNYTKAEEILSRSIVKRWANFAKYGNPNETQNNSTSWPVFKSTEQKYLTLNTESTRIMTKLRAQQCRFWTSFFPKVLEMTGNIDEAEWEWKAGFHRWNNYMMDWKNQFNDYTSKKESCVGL
human Dual Specificity Protein Phosphatase 3 (DUSP3), DUSP3 (gene 1845), sequence (P51452 whole entry, looked up): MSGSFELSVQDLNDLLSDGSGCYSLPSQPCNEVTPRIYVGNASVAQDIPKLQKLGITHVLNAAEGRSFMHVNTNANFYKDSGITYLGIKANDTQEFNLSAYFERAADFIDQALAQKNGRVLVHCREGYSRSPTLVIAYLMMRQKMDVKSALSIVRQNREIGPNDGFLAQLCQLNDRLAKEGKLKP
human FYN Proto-Oncogene, Src family Tyrosine Kinase (Fyn), FYN (gene 2534), sequence (P06241 whole entry, looked up): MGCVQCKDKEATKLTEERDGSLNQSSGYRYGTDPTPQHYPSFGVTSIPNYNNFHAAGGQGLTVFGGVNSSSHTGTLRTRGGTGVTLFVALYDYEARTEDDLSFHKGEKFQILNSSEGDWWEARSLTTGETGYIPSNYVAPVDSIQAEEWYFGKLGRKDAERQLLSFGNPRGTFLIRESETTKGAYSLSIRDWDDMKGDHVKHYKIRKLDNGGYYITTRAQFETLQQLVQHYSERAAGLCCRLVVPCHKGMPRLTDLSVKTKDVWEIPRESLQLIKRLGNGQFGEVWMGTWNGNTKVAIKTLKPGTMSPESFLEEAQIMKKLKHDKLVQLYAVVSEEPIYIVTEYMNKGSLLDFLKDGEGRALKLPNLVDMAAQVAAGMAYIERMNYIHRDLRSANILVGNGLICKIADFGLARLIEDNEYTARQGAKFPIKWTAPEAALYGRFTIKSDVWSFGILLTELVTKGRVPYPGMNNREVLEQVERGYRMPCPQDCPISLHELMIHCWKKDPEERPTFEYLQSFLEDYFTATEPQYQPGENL
human Janus Kinase 2 (Jak2), JAK2 (gene 3717), sequence (O60674 whole entry, looked up): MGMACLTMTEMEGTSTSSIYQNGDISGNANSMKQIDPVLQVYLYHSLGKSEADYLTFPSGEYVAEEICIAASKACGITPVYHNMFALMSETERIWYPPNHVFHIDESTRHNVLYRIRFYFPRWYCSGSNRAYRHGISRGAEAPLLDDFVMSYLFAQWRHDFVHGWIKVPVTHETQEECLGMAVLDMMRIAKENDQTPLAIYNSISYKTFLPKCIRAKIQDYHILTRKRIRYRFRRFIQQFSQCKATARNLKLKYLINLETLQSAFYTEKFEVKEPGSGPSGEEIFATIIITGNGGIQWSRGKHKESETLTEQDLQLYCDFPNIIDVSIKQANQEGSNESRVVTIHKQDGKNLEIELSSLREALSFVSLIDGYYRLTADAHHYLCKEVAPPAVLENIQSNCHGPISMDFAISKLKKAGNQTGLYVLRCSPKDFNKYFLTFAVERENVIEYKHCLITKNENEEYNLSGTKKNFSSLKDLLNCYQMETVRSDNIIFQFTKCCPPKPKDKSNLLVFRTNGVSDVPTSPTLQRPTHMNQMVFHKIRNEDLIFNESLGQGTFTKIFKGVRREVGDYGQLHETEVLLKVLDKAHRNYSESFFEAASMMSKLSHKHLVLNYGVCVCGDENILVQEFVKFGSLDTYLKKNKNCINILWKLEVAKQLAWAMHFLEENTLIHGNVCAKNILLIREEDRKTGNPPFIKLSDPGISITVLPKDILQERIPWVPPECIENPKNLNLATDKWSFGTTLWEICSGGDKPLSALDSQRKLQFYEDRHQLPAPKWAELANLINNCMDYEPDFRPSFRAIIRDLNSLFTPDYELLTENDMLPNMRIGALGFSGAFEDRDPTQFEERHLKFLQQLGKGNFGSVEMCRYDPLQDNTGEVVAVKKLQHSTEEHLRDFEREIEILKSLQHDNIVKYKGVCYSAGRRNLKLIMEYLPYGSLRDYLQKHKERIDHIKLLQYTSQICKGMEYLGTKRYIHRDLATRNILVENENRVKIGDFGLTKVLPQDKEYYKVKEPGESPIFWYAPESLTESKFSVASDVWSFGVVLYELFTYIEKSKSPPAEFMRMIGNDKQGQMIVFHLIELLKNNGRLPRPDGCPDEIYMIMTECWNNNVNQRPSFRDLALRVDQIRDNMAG
Histone deacetylase 3 (Homo sapiens), sequence (O15379 whole entry, looked up): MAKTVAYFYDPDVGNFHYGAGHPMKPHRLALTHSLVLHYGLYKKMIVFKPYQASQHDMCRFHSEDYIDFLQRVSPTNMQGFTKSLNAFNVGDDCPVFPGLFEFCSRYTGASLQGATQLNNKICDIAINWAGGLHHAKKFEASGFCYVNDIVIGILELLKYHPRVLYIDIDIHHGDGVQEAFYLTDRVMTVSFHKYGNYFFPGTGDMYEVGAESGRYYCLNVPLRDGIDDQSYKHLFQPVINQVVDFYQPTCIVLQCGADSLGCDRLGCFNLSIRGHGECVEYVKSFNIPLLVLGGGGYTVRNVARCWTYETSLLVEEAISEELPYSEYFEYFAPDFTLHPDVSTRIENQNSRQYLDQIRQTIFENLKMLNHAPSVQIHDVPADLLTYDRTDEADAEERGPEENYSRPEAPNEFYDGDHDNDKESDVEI
Glycogen synthase kinase-3 beta (Homo sapiens), sequence (P49841 whole entry, looked up): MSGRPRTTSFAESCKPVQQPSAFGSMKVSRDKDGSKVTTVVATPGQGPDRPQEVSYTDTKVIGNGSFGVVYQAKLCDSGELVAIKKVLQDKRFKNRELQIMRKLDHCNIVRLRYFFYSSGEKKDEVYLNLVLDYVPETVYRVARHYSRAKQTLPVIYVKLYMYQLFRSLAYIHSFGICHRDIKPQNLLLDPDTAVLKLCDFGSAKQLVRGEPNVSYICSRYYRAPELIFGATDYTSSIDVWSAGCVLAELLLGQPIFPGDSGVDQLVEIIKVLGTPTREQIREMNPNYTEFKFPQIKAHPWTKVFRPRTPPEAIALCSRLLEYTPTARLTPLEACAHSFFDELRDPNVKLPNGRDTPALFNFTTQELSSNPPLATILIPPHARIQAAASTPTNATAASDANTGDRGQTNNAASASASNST
Mitogen-activated protein kinase 3 (Homo sapiens), sequence (P27361 whole entry, looked up): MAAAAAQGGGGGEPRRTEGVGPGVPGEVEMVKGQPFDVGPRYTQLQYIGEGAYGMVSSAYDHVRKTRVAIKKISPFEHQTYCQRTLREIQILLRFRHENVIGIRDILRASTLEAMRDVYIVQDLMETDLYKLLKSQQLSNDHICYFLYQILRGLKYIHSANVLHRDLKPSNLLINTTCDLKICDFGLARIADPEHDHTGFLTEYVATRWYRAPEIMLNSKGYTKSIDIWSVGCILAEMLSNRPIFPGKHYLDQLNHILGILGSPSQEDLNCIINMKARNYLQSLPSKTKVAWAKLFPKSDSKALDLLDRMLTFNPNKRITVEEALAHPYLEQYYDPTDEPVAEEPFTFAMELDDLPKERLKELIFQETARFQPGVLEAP
human Elastase, ELANE (gene 1991), sequence (P08246 whole entry, looked up): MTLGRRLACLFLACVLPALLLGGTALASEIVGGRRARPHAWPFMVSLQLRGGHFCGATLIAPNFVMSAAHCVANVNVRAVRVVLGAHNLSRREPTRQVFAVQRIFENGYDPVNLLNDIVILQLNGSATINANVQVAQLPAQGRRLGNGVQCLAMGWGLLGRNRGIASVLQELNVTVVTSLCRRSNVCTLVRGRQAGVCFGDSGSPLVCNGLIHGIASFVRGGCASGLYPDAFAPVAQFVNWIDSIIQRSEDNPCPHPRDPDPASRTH

Question: How did the outcome [1] turn out when `Cc1cc(N)n(-c2ccccc2)n1` was run?
Answer: inactive

Question: How did the AC50 [2] turn out when `O=C(c1ccc(OCCN2CCCCC2)cc1)c1c(-c2ccc(O)cc2)sc2cc(O)ccc12` was run?
Answer: 12.6 µM (active)

Question: And the AC50 [3]?
Answer: 21 µM (active)

Question: And the outcome [4]?
Answer: inactive

Question: What about the outcome [1] of the same compound?
Answer: inactive

Question: What about the AC50 [5] of the same compound?
Answer: 35.6 µM (active)

Question: What about the AC50 [6] of the same compound?
Answer: 25 µM (active)

Question: Which outcome [1] does the source give for `NC(=O)c1c(Cl)cccc1Cl` here?
Answer: inactive

Question: With `C[C@]12CC[C@@H]3c4ccc(O)cc4CC[C@H]3[C@@H]1CC[C@@H]2O` as the compound, how does the outcome [7] read?
Answer: inactive

Question: `CCCCCCCC1CCCC1=O` (stereo not drawn) was tested. Which outcome [1] did it give?
Answer: inactive

Question: For `CCOC(=O)C=Cc1ccccc1`, which outcome [1] is on record?
Answer: inactive

Question: Which outcome [1] does the source give for `CCOC(=O)C(=O)OCC` here?
Answer: inactive

Question: For `CC1(C)CC(=O)CC(C)(C)N1`, which outcome [1] is on record?
Answer: inactive

Question: `C=C(C)C(N)=O` was tested. Which outcome [8] did it give?
Answer: inactive

Question: Which AC50 [1] does the source give for `N#CCCNCCC#N` here?
Answer: 21.8 µM (active)

Question: How did the outcome [2] turn out when `CC/C(=C(\c1ccccc1)c1ccc(OCCN(C)C)cc1)c1ccccc1` was run?
Answer: inactive

Question: What about the outcome [1] of the same compound?
Answer: inactive

Question: What about the AC50 [5] of the same compound?
Answer: 22.9 µM (active)

Question: What about the outcome [9] of the same compound?
Answer: inactive

Question: And the AC50 [6]?
Answer: 11.1 µM (active)

Question: What about the outcome [10] of the same compound?
Answer: inactive

Question: `C=C(C)C(=O)OCCC[Si](OC)(OC)OC` was tested. Which AC50 [1] did it give?
Answer: 25 µM (active)

Question: Which AC50 [1] does the source give for `Cc1ccc(C(C)(C)O)cc1` here?
Answer: 44.3 µM (active)

Question: `CC/C=C\C#N` was tested. Which AC50 [2] did it give?
Answer: 40.4 µM (active)

Question: And the outcome [4]?
Answer: inactive

Question: For `CC(=O)C1C(=O)C=C(C)OC1=O` (stereo not drawn), which AC50 [1] is on record?
Answer: 39.1 µM (active)

Question: Which outcome [1] does the source give for `CC(C)OB(OC(C)C)OC(C)C` here?
Answer: inactive

Question: `CCC(CC)CO` was tested. Which outcome [1] did it give?
Answer: inactive

Question: `c1ccc(Sc2ccccc2)cc1` was tested. Which outcome [1] did it give?
Answer: inactive

Question: With `CCCCCCCCOC(C)=O` as the compound, how does the AC50 [2] read?
Answer: 25 µM (active)

Question: `N#CCCCC(C#N)CCC#N` (stereo not drawn) was tested. Which outcome [1] did it give?
Answer: inactive

Question: Which outcome [1] does the source give for `CC(CO)(CO)[N+](=O)[O-]` here?
Answer: inactive

Question: Which AC50 [2] does the source give for `O=C1OC2(c3ccc(O)cc3Oc3cc(O)ccc32)c2ccccc21` here?
Answer: 23.6 µM (active)

Question: And the outcome [4]?
Answer: inactive

Question: With `Nc1ccc(N)c([N+](=O)[O-])c1` as the compound, how does the outcome [1] read?
Answer: inactive

Question: How did the outcome [1] turn out when `C1COCO1` was run?
Answer: inactive

Question: `NC(=O)NC(N)=O` was tested. Which AC50 [2] did it give?
Answer: 25 µM (active)

Question: And the outcome [1]?
Answer: inactive
